Data taken from PubChem BioAssay.
The source made the active and inactive calls. Unless noted, no rule for the calls is given here.

Key:
[1] = system: Wnt5a (protein binding on small-molecule microarray); experiment: small molecules binding Wnt5a protein – biophysical, small-molecule microarray, 635/667 nm fluorescence, primary screen (AID 1142); conditions: 635 nm fluorescence, higher = more signal;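 also: fluorescence read at 667 nm with signal to noise per printed feature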
[2] = ATP-based viability of Huh7 replicon cells – cell-based, CellTiter-Glo luminescence, basal, 48 h, cytotoxicity control for HCV replication inhibitor project, primary screen (AID 1143); conditions: higher = more signal, called active from +8 up or from −8 down;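 also: Huh7 hepatoma cells carrying a hepatitis C replication reporter with no stimulus; test concentration not given here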
[3] = Pseudomonas biofilm growth suppression – PAO1 strain, BacTiter-Glo luminescence, LB-PBS, primary screen (AID 1144); conditions: P. aeruginosa PAO1 biofilm, 12 h, higher = more signal
[4] = basal CRE-LacZ reporter activity in PC12 – cell-based, unstimulated, primary screen (AID 1145); conditions: no forskolin, luminescence, 4.5 h, higher = more signal, called active from +8 up or from −8 down
[5] = forskolin-driven CRE-LacZ activity in PC12 – cell-based, CRE-LacZ reporter, forskolin-stimulated, primary screen (AID 1146); conditions: luminescence, 4.5 h, higher = more signal, called active from +8 up or from −8 down;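 also: PC12 cells with 6xCRE LacZ reporter stimulated by forskolin 10 µM; beta-galactosidase reporter signal reflecting CREB driven transcription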
[6] = biological target: Streptavidin (Streptomyces avidinii) (UniProt P22629); experiment: compounds binding control protein streptavidin – biophysical, small-molecule microarray, 635/667 nm fluorescence, artefact control for SMM compound annotation, primary screen (AID 1147); conditions: higher = more signal;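 also: signal reflects streptavidin binding to arrayed compounds as a control protein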
Chain of Streptavidin (Streptomyces avidinii) (P22629 whole entry, looked up): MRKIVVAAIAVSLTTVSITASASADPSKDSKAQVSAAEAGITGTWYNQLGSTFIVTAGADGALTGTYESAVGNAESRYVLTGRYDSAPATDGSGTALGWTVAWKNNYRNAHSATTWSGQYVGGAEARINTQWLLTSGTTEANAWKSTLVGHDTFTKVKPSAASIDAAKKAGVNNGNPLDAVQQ

[7] = probe aInhba binding on compound microarray – biochemical, small-molecule microarray, 635/667 nm fluorescence, primary screen (AID 1148); conditions: higher = more signal;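 also: score merges 667nm spot fluorescence with signal-to-noise for antibody binding to printed compounds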
Torsin-1A (Homo sapiens) [8] = biological target: Torsin-1A (Homo sapiens) (UniProt O14656); experiment: TOR1A wild-type binding on microarray – cell lysate, small-molecule microarray, lysate, 635/667 nm, primary screen (AID 1149); conditions: COS7 hTOR1A-WT lysate, 635 nm fluorescence, higher = more signal
Chain of Torsin-1A (Homo sapiens) (O14656 whole entry, looked up): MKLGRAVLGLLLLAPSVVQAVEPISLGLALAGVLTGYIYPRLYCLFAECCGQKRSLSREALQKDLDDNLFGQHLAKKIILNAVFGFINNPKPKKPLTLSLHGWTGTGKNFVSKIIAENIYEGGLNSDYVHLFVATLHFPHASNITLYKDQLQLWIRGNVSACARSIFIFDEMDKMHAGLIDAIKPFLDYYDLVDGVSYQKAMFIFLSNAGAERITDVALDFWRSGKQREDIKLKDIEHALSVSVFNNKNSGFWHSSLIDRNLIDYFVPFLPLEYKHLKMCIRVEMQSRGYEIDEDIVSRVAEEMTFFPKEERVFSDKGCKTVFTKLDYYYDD

Torsin-1A (Homo sapiens) [9] = biological target: Torsin-1A (Homo sapiens) (UniProt O14656); experiment: torsin A mutant lysate binding on microarrays – cell lysate, small-molecule microarray, COS7 lysate, 635/667 nm fluorescence, primary screen (AID 1150); conditions: COS7 hTOR1A mutant lysate, 635 nm fluorescence, higher = more signal;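 also: score pools 667 nm emission and signal to noise measuring lysate protein binding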
[10] = system: Sonic hedgehog protein (Shh); experiment: Sonic hedgehog microarray binding compounds – biochemical, small-molecule microarray, 635/667 nm fluorescence, primary screen (AID 1151); conditions: 635 nm fluorescence, higher = more signal;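 also: Shh protein binding to compounds spotted on small-molecule microarray slides; score combines spot fluorescence intensity with signal-to-noise across triplicate slides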
[11] = optical density shifts of acrAB sulA E. coli – strain DRC41, OD650, 48 h, E. coli filamentation inducer project, primary screen (AID 1152); conditions: higher = more signal, called active from +8 up or from −8 down;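 also: E. coli MC1000 strain DRC41 lacking acrAB efflux pump and sulA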
[12] = probe aLefty1 binding on compound microarray – biochemical, small-molecule microarray, 635/667 nm fluorescence, primary screen (AID 1153); conditions: higher = more signal;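 also: score merges spot fluorescence with signal-to-noise ratio from the scanned slide images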
[13] = plasmodial surface anion channel blockers, osmotic lysis – cell-based, P. falciparum Indochina, OD700, 1 h, primary screen (AID 1154); conditions: P. falciparum Indochina infected RBC osmotic lysis, higher = more signal, called active from +8 up or from −8 down
[14] = plasmodial surface anion channel blockers, osmotic lysis – cell-based, P. falciparum Indochina, OD700, 2 h, primary screen (AID 1155);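 also: lysis reports solute entry through the parasite surface anion channel PSAC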; conditions: P. falciparum Indochina infected erythrocytes, higher = more signal, called active from +8 up or from −8 down
[15] = changes in parasitized red cell lysis, either direction – P. falciparum Indochina, OD700, 3 h, PSAC antagonist project, primary screen (AID 1156); conditions: P. falciparum-infected erythrocytes, osmotic lysis, higher = more signal, called active from +8 up or from −8 down
[16] = plasmodial surface anion channel blockers, osmotic lysis – cell-based, P. falciparum Indochina, OD700, 18 h, primary screen (AID 1157); conditions: P. falciparum Indochina infected erythrocytes, osmotic lysis OD700, 18 h; higher = more signal, called active from +8 up or from −8 down
[17] = S6 kinase pathway phospho-S6 level changes – cell-based, A549, cytoblot, luminescence, serum-stimulated, primary screen (AID 1158); conditions: 5 h, higher = more signal;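 also: serum-stimulated A549 lung adenocarcinoma cells; signal is phosphorylated S6 detected by cytoblot immunostaining with HRP secondary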
[18] = biological target: NADPH oxidase 2 (Homo sapiens) (UniProt P04839); experiment: compounds shifting NOX2 Amplex Red fluorescence – cell-based, HEK293-NOX2, PMA-stimulated, NOX inhibitor project, primary screen (AID 1159); conditions: 45 min, higher = more signal, called active from +8 up or from −8 down; also: test concentration not given here
Chain of NADPH oxidase 2 (Homo sapiens) (P04839 whole entry, looked up): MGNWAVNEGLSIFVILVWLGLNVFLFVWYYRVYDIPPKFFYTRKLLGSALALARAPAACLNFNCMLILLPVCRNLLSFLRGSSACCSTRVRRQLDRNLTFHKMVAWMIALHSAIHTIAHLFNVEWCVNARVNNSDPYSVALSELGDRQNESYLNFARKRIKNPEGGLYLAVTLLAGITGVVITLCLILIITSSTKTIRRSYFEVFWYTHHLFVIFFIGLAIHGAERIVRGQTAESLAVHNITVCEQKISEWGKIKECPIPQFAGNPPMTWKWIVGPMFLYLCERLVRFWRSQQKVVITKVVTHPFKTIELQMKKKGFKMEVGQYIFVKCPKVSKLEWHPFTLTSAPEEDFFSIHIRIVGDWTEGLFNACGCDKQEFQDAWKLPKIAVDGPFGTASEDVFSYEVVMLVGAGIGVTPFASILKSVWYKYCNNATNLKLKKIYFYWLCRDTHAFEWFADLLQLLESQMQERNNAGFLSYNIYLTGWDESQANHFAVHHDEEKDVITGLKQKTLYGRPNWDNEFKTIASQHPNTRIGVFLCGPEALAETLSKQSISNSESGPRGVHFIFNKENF

[19] = biological target: NADPH oxidase 4 (Homo sapiens) (UniProt Q9NPH5); experiment: compounds shifting NOX4 Amplex Red fluorescence – cell-based, HEK293-NOX4, tetracycline-induced, NOX inhibitor project, primary screen (AID 1160); conditions: HEK293-NOX4, Amplex Red H2O2 fluorescence, 45 min; higher = more signal, called active from +8 up or from −8 down
Chain of NADPH oxidase 4 (Homo sapiens) (Q9NPH5 whole entry, looked up): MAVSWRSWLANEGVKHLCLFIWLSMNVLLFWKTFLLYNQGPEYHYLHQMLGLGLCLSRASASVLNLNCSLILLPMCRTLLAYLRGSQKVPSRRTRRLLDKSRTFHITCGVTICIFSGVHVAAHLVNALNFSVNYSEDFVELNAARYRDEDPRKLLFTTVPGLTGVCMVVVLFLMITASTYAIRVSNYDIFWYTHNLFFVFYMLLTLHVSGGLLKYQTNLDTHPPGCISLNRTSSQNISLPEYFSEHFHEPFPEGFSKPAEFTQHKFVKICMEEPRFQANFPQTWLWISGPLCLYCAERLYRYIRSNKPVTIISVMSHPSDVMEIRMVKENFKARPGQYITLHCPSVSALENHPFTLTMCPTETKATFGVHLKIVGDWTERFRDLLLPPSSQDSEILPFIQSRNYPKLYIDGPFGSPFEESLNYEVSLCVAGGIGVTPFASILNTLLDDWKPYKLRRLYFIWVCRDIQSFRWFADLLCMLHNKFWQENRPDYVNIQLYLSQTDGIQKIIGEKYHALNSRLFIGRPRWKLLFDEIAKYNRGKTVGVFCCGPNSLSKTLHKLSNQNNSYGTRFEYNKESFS

[20] = biological target: NADPH oxidase 5 (Homo sapiens) (UniProt Q96PH1); experiment: compounds shifting NOX5 Amplex Red fluorescence – cell-based, HEK293-NOX5, NOX inhibitor project, primary screen (AID 1161); conditions: HEK293-NOX5, ionomycin, 45 min, higher = more signal
Chain of NADPH oxidase 5 (Homo sapiens) (Q96PH1 whole entry, looked up): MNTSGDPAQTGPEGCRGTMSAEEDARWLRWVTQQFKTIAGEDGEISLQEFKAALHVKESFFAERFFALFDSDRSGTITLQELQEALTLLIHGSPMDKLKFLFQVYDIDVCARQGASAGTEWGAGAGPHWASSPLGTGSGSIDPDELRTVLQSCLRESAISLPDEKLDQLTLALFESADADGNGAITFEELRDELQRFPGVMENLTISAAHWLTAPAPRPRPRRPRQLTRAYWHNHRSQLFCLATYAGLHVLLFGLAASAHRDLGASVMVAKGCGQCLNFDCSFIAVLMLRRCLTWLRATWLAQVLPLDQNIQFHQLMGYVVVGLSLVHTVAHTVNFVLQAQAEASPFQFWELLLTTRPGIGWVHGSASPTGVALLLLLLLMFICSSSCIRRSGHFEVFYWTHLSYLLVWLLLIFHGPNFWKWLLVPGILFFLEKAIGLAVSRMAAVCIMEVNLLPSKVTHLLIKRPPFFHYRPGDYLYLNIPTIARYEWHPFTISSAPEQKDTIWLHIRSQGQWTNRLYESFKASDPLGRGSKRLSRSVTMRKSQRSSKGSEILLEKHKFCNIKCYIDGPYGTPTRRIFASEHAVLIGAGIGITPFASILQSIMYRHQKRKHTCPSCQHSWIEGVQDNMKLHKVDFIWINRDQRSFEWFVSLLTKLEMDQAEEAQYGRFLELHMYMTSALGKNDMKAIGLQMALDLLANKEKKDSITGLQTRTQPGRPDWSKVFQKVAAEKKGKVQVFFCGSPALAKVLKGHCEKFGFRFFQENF

Row | Compound | composite z-score [1] | z-score [2] | z-score [3] | z-score [4] | z-score [5] | composite z-score [6] | composite z-score [7] | composite z-score (Torsin-1A (Homo sapiens) [8]) | composite z-score (Torsin-1A (Homo sapiens) [9]) | composite z-score [10] | z-score [11] | composite z-score [12] | z-score [13] | z-score [14] | z-score [15] | z-score [16] | z-score [17] | z-score [18] | z-score [19] | z-score [20]
1 | Cc1ccccc1C(O)C1C=CC2C(=O)N(c3ccccc3)C(=O)C2N1Nc1ccc(C#N)cc1 (stereo not given) | 0.51 | 0.466 (inactive) | -1.14 (inactive) | -0.133 (inactive) | 1.66 (inactive) | 2.17 | 0.816 | 0.261 | 1.58 | -0.442 | 0.307 (inactive) | 1.1 | 26 (active) | 14.9 (active) | 3.53 (inactive) | 1.81 (inactive) | -0.762 | -0.865 (inactive) | -4.92 (inactive) | -3.18
2 | CCCCCCc1nc(-c2cc(C)c(OC)c(C)c2)cc2c1[Si](C(C)C)(C(C)C)O[C@H]2c1ccccc1 | -0.452 | -0.59 (inactive) | 0.368 (inactive) | -0.244 (inactive) | -0.272 (inactive) | 0.0741 | -0.121 | -1.48 | -1.07 | -0.162 | -0.548 (inactive) | -0.0989 | 1.31 (inactive) | -0.0446 (inactive) | 1.06 (inactive) | 0.0157 (inactive) | 0.561 | -0.313 (inactive) | -1.16 (inactive) | -2.07
3 | COCCOC(=O)N1C(=O)[C@@]2(c3cc(C#CCC(C(=O)OC)C(=O)OC)ccc31)[C@H](c1ccccc1OCCO)N1[C@H](c3ccccc3)[C@H](c3ccccc3)OC(=O)[C@H]1[C@@H]2C(=O)N1CCCCCCC1 | 1.16 | -1.66 (inactive) | -0.129 (inactive) | -0.329 (inactive) | 0.0965 (inactive) | 2.45 | 0.628 | 1.29 | 0.96 | 1.66 | 0.0371 (inactive) | 2.43 | 0.998 (inactive) | 1.01 (inactive) | 0.259 (inactive) | 0.508 (inactive) | 0.0992 | 0.0483 (inactive) | 0.309 (inactive) | 1.52
4 | COc1cc2c(cc1OC)CN(C(=O)[C@H]1[C@@H]3C(=O)O[C@@H](c4ccccc4)[C@@H](c4ccccc4)N3[C@@H](c3ccc(O)cc3)[C@]13C(=O)Nc1ccc(C#CC4(O)CCCCCC4)cc13)CC2 | 0.723 | -0.715 (inactive) | -0.785 (inactive) | 0.425 (inactive) | 0.603 (inactive) | 2.42 | 0.472 | 0.601 | 1.36 | 1.39 | -0.287 (inactive) | 1.76 | 0.621 (inactive) | 1.23 (inactive) | 0.89 (inactive) | 0.737 (inactive) | 0.48 | 1.79 (inactive) | -0.239 (inactive) | 1.02
5 | Cc1ccc([C@@H]2CC=C(C(=O)O)[C@H](c3ccccc3)N2S(=O)(=O)c2ccc(C)cc2)cc1 | 0.382 | -0.385 (inactive) | 0.134 (inactive) | 0.332 (inactive) | -0.311 (inactive) | 1.77 | 0.277 | 0.385 | 0.528 | 0.157 | -1.17 (inactive) | 1 | 1.83 (inactive) | 0.929 (inactive) | 0.692 (inactive) | 0.708 (inactive) | -0.256 | 0.489 (inactive) | -1.2 (inactive) | -0.96
6 | CCCC[C@@H]1C[C@H]1[C@@H](NC(=O)c1cccs1)c1ccc(Cl)cc1 | -0.29 | -3.19 (inactive) | -0.288 (inactive) | 0.39 (inactive) | 0.958 (inactive) | -1.05 | -0.224 | -0.989 | -1.01 | -1.75 | -1.06 (inactive) | -0.124 | 0.492 (inactive) | -0.696 (inactive) | 1.13 (inactive) | -1.93 (inactive) | 1.38 | -3.93 (inactive) | -6.76 (inactive) | -2.26
7 | Cc1ccc(S[C@]2(C(=O)NCCCN(C)C)CC(=O)N(Cc3ccccc3)[C@@H]2c2ccc(CO)cc2I)cc1 | -0.278 | -2.97 (inactive) | 0.831 (inactive) | 0.531 (inactive) | 2.84 (inactive) | -0.0112 | -0.0645 | -1.84 | -1.08 | -0.824 | -0.901 (inactive) | 0.374 | 8.39 (active) | 0.909 (inactive) | 1.94 (inactive) | 0.256 (inactive) | -0.0322 | -0.234 (inactive) | -1.63 (inactive) | 1.72
8 | CCC#CCN(Cc1ccccc1Br)[C@H](/C=C/c1ccccc1)[C@@H](O)Cc1ccccc1 | -0.659 | -1.45 (inactive) | 0.282 (inactive) | 2.94 (inactive) | 0.272 (inactive) | -0.312 | -0.179 | -0.586 | -0.542 | -1.18 | 0.625 (inactive) | -0.0035 | 1.79 (inactive) | 1.15 (inactive) | -0.696 (inactive) | 0.475 (inactive) | -0.218 | -0.267 (inactive) | 0.0785 (inactive) | -0.41
